For 20 compounds, AC50 and outcome results are on record in PubChem BioAssay (EPA / NIEHS).

Several values for one entry are separate records, joined by “and”; a condition that tells them apart may be missing. Identical values can stand only once. More than one record can exist for a structure, and the calls need not agree. Activity calls are given as the source filed them. How the source made its calls: active means hit-call score of the fitted dose curve at least 0.9, where 1 is the maximum; inactive means score below 0.9.

This assay is described as follows: CCTE_Shafer_MEA_dev_spike_duration_mean: CCTE's Neural Network Formation Assay for Mean Spike Duration, Shafer Lab (AID 2284051).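 On AC50: potency for a decrease in mean network spike duration versus DMSO.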 The protocol: CCTE_Shafer_MEA_dev assay is conducted using Axion Biosystems 48 well microelectrode array (MEA) plates and Maestro recording system. Each well of the MEA plate contains a grid of 16 microelectrodes embedded in the culture surface. Electrically active cells, such as neurons, can be cultured over the electrodes, and electrical activity in these cells can be recorded extracellularly. The spontaneous firing of neurons is captured from each electrode on a microsecond timescale providing both temporally and spatially precise data. […] The CCTE_Shafer_MEA_dev assay uses primary cultures of rat cortical neurons. Recordings are made on days post-plating 5, 7, 9 and 12. As these cultures mature over time, neural networks develop functional activity and form cohesive networks in which electrical activity can be highly coordinated. CCTE_Shafer_MEA_dev_spike_duration_mean is 1 of 19 assay components of the CCTE_Shafer_MEA_dev assay. It measures the average duration of network spikes (temporally-clustered groups of action potential firing across multiple electrodes) during a recording in a microelectrode array (MEA) using Axion Biosystems Maestro 768 channel amplifier with the AxIS adaptive spike detector. To collapse across multiple recordings made on days post-plating 5, 7, 9 and 12, the trapezoidal area-under-the-curve of the component is calculated.Data from the assay component CCTE_Shafer_MEA_dev_spike_duration_mean was analyzed into 1 assay endpoint. This assay endpoint, CCTE_Shafer_MEA_dev_spike_duration_mean, was analyzed in the negative analysis fitting direction relative to DMSO as the negative control and baseline of activity. Using a type of functional reporter, gain or loss-of-signal activity can be used to understand electrical activity.
On the day prior to culture, each well was coated thoroughly with 150 uL of 0.05% polyethyleneimine (PEI, Sigma Cat P3143) in 50 mM HEPES (Sigma Cat H7523) at a pH of 8. The plate was incubated at 37C for one hour. PEI was rinsed out with 500 uL of sterile water three times. Plates were stored at 4C until the day of culture. This culture was plated at a seeding density of 1.5 x 10^5 cells/well on a 48-well MEA plate, prepared as described above. Cells were administered via a 25 uL media/laminin ([…]; Sigma Cat L2020-1MG) drop directly onto the microelectrode array, as adding the cells with the laminin results in better attachment than pre-coating with laminin. After 2 hours, an additional 475 uL of cortical media was added and the cells returned to the incubator. Exposure starts at day 0 of plating and is continued over twelve days of network development until the experiment is terminated. Cells are fed with fresh medium on DIV 5 and 9, following the recordings on those days. The entire volume of media in the well is exchanged and any vehicle or compound treatment is renewed. Complete details are found in OP-NHEERL/ISTD/SBB/TJS/2015-03-r0 (available on request, email shafer.tim@epa.gov). Measurement of the electrical activity is non-invasive, and recordings can be made from the same plate over multiple different days of the culture. In cortical neurons, this allows for the measurement of extracellular action potentials over the period during which networks form in the MEA plate.
For `CCOc1cc(Oc2ccc(C(F)(F)F)cc2Cl)ccc1[N+](=O)[O-]`, the AC50 was 4.18 µM (active).

As to `CNC(=O)ON=CC(C)(C)SC`, the call was inactive.

On to `CCOC(=O)CC(SP(=S)(OC)OC)C(=O)OCC` (stereo unspecified), for which the AC50 is 13.1 µM (active) and 4.76 µM (active).

For the compound `CC(C)(C)c1ccc(CSc2cnn(C(C)(C)C)c(=O)c2Cl)cc1`, the AC50 is 0.00163 µM (active).

`COC(=O)N(OC)c1ccccc1COc1ccn(-c2ccc(Cl)cc2)n1`: the AC50 is 88.7 nM (active) and 9.7 nM (active).

As for `COc1ccc(C(c2ccc(OC)cc2)C(Cl)(Cl)Cl)cc1`, the AC50 is 2.99 µM (active).

As to `CCCCOC(=O)c1ccccc1C(=O)OCCCC`, the AC50 was 50 µM (active).

With `CN(C)C(=S)SSC(=S)N(C)C`, the AC50 is 0.00527 µM (active).

Regarding `Cc1c(F)c(F)c(COC(=O)C2C(/C=C(\Cl)C(F)(F)F)C2(C)C)c(F)c1F` (stereo unspecified), the AC50 is 2.15 µM (active).

As to `N#Cc1nn(-c2c(Cl)cc(C(F)(F)F)cc2Cl)c(N)c1S(=O)C(F)(F)F` (stereo unspecified), the outcome was inactive.

Regarding `CO/C=C(/C(=O)OC)c1ccccc1Oc1cc(Oc2ccccc2C#N)ncn1`, the AC50 was 1.08 µM (active) and 874 nM (active).

With `CCCCNC(=O)n1c(NC(=O)OC)nc2ccccc21`, the result was inactive.

Turning to `CCNc1nc(Cl)nc(NC(C)C)n1`, the compound was called inactive.

In the case of `C=CC1(C)OC(=O)N(c2cc(Cl)cc(Cl)c2)C1=O` (stereo unspecified), the result was inactive.

In the case of `CCCCC(CC)COC(=O)c1ccccc1C(=O)OCC(CC)CCCC` (stereo unspecified), the compound was classed as inactive; the AC50 is 9.35 µM (active) and 4.75 µM (active).

In the case of `COP(N)(=O)SC` (stereo unspecified), the call was inactive.

Take `C=CCC1=C(C)C(OC(=O)C2C(C=C(C)C)C2(C)C)CC1=O` (stereo unspecified): the compound was classed as inactive.

Take `COP(=S)(OC)Oc1nc(Cl)c(Cl)cc1Cl`: the outcome was inactive.

Take `Cc1ccc(-c2c(Cl)nc(C#N)n2S(=O)(=O)N(C)C)cc1`: the AC50 is 29.7 µM (active).

Regarding `CCCCNC(=O)OCC#CI`, the AC50 was 3.81 µM (active) and 1.12 µM (active).

A word on the AC50: it is the concentration at which the activity in the assay is half-maximal.
